Test [1] can be described thus: compounds binding Alexa647 anti-His antibody – biochemical, small-molecule microarray, 635 nm fluorescence, artefact control for SMM control protein annotation, primary screen (AID 1128).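 Further: score merges feature fluorescence with signal-to-noise for each printed compound spot.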 The following applies: higher = more signal.
Test [2] has as its system Human papillomavirus type 1a E7 protein (residues 1-88). The test can be described thus: HPV1a E7 small-molecule binders, primary screen, biochemical, small-molecule microarray, residues 1-88, 635 nm (AID 1129). The following applies: small-molecule microarray binding, fluorescence 635 nm; higher = more signal.
The target in test [3] is Focal adhesion kinase 1 (Homo sapiens) (UniProt Q05397). As to the kind of experiment: PTK2 protein binding on printed compound slides – biochemical, small-molecule microarray, 635/667 nm fluorescence, BSA, DTT, primary screen (AID 1130).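 Further: composite of spot emission at 667 nm and signal to noise over triplicate slides.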 The following applies: 635 nm fluorescence, higher = more signal.
Test [4] has as its system Fibrinogen (Alexa647-labelled). The test can be described thus: Alexa647-fibrinogen binding to printed small molecules – biochemical, small-molecule microarray, 635/667 nm fluorescence, artefact control for SMM control-protein annotation, profiling panel (AID 1131).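 Further: z-score merges 667 nm fluorescence with per-spot signal-to-noise over triplicate slides.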 The following applies: fibrinogen-A647 binding fluorescence, higher = more signal.
The target in test [5] is Follistatin (Homo sapiens) (UniProt P19883). The test can be described thus: FST protein binding to printed compounds – biochemical, small-molecule microarray, 635/667 nm fluorescence, primary screen (AID 1132). The settings on record: 635 nm fluorescence, higher = more signal.
The target in test [6] is Fibroblast growth factor 2 (Homo sapiens) (UniProt P09038). As to the kind of experiment: basic fibroblast growth factor binding to printed compounds – biochemical, small-molecule microarray, 635/667 nm fluorescence, primary screen (AID 1133). The following applies: FGF2, fluorescence 635/667, higher = more signal.
Test [7] is described as follows: JC-1 mitochondrial potential readout, lung cancer cells – cell-based, A549, JC-1 fluorescence, basal, 24 h, 100 nL, profiling panel (AID 1138).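 Further: A549 lung adenocarcinoma cells under basal conditions with no added stimulus; test concentration not given here.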 The following applies: higher = more signal.
The next test has as its system Lefty1. The test can be described thus: Lefty1 protein binding to printed compounds – biochemical, small-molecule microarray, 635/667 nm fluorescence, primary screen (AID 1139). The following applies: fluorescence 635/667, higher = more signal.
The subject of test [8] is wheat germ agglutinin (Triticum aestivum), Alexa647-labelled. As to the kind of experiment: Alexa647-WGA lectin binding to printed small molecules – biochemical, small-molecule microarray, 635/667 nm fluorescence, artefact control for SMM control-protein annotation, profiling panel (AID 1140).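 Further: score merges 667 nm feature emission with signal to noise over triplicate slides.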 The settings on record: WGA-A647 binding, 635 nm fluorescence, higher = more signal.

The target in test [9] is Luciferin 4-monooxygenase (Photinus pyralis) (UniProt P08659). As to the kind of experiment: inhibition of purified Photinus pyralis luciferase – biochemical, luminescence, purified enzyme, 2006 set, primary screen (AID 1141).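 Further: cell-free assay with purified firefly luciferase at 100 ng per well in PBS; test concentration not given here.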 The following applies: purified firefly luciferase, SteadyGlo luminescence, 30 min; higher = more signal, called active from +8 up or from −8 down.
For test [10], the system named is Wnt5a (protein binding on small-molecule microarray). As to the kind of experiment: small molecules binding Wnt5a protein – biophysical, small-molecule microarray, 635/667 nm fluorescence, primary screen (AID 1142).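 Further: fluorescence read at 667 nm with signal to noise per printed feature.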 The following applies: 635 nm fluorescence, higher = more signal.
Test [11] in a line: ATP-based viability of Huh7 replicon cells – cell-based, CellTiter-Glo luminescence, basal, 48 h, cytotoxicity control for HCV replication inhibitor project, primary screen (AID 1143).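 Further: Huh7 hepatoma cells carrying a hepatitis C replication reporter with no stimulus; test concentration not given here.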 The settings on record: higher = more signal, called active from +8 up or from −8 down. Background: In antiviral work, replicon cells carry a viral genome segment that copies itself.
Test [12] in a line: Pseudomonas biofilm growth suppression – PAO1 strain, BacTiter-Glo luminescence, LB-PBS, primary screen (AID 1144). The settings on record: P. aeruginosa PAO1 biofilm, 12 h, higher = more signal.
Test [13] can be described thus: basal CRE-LacZ reporter activity in PC12 – cell-based, unstimulated, primary screen (AID 1145). The following applies: no forskolin, luminescence, 4.5 h, higher = more signal, called active from +8 up or from −8 down.
Test [14] can be described thus: forskolin-driven CRE-LacZ activity in PC12 – cell-based, CRE-LacZ reporter, forskolin-stimulated, primary screen (AID 1146).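 Further: PC12 cells with 6xCRE LacZ reporter stimulated by forskolin 10 µM; beta-galactosidase reporter signal reflecting CREB driven transcription.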 The following applies: luminescence, 4.5 h, higher = more signal, called active from +8 up or from −8 down.
Test [15] has as its target Streptavidin (Streptomyces avidinii) (UniProt P22629). The test can be described thus: compounds binding control protein streptavidin – biophysical, small-molecule microarray, 635/667 nm fluorescence, artefact control for SMM compound annotation, primary screen (AID 1147).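 Further: signal reflects streptavidin binding to arrayed compounds as a control protein.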 The settings on record: higher = more signal.
Test [16] in a line: probe aInhba binding on compound microarray – biochemical, small-molecule microarray, 635/667 nm fluorescence, primary screen (AID 1148).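 Further: score merges 667nm spot fluorescence with signal-to-noise for antibody binding to printed compounds.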 The following applies: higher = more signal.
Test [17] has as its target Torsin-1A (Homo sapiens) (UniProt O14656). The test can be described thus: TOR1A wild-type binding on microarray – cell lysate, small-molecule microarray, lysate, 635/667 nm, primary screen (AID 1149). The following applies: COS7 hTOR1A-WT lysate, 635 nm fluorescence, higher = more signal.
For test [18] the target is unchanged. As to the kind of experiment: torsin A mutant lysate binding on microarrays – cell lysate, small-molecule microarray, COS7 lysate, 635/667 nm fluorescence, primary screen (AID 1150).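 Further: score pools 667 nm emission and signal to noise measuring lysate protein binding.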 The following applies: COS7 hTOR1A mutant lysate, 635 nm fluorescence, higher = more signal.
In test [19] the test system is Sonic hedgehog protein (Shh). The test can be described thus: Sonic hedgehog microarray binding compounds – biochemical, small-molecule microarray, 635/667 nm fluorescence, primary screen (AID 1151).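 Further: Shh protein binding to compounds spotted on small-molecule microarray slides; score combines spot fluorescence intensity with signal-to-noise across triplicate slides.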 The following applies: 635 nm fluorescence, higher = more signal.

Molecules are shown by their SMILES. The source made the active and inactive calls. Unless noted, how the calls were made is not given here.

Sequence of Follistatin (Homo sapiens) (P19883 whole entry, looked up): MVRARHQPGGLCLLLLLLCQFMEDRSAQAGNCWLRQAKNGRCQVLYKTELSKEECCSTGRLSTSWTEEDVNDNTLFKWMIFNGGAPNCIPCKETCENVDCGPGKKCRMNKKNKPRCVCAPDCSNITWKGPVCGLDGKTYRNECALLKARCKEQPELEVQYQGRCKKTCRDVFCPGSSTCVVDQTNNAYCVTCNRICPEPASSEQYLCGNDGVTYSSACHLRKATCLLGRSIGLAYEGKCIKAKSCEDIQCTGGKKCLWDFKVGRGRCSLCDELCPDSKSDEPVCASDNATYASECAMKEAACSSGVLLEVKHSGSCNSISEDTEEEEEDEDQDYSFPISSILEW
Sequence of Streptavidin (Streptomyces avidinii) (P22629 whole entry, looked up): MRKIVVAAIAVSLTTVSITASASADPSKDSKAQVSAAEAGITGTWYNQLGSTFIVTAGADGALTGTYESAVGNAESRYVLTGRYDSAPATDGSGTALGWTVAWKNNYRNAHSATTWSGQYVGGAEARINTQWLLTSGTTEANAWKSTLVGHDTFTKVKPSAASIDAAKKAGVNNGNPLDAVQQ
Sequence of Fibroblast growth factor 2 (Homo sapiens) (P09038 whole entry, looked up): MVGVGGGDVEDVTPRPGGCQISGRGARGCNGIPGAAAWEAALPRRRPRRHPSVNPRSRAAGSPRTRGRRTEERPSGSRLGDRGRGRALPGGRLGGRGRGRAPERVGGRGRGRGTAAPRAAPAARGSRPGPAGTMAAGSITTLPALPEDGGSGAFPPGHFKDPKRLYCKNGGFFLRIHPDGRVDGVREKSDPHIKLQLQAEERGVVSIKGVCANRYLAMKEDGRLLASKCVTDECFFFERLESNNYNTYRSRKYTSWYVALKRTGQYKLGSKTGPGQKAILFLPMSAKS
Sequence of Focal adhesion kinase 1 (Homo sapiens) (Q05397 whole entry, looked up): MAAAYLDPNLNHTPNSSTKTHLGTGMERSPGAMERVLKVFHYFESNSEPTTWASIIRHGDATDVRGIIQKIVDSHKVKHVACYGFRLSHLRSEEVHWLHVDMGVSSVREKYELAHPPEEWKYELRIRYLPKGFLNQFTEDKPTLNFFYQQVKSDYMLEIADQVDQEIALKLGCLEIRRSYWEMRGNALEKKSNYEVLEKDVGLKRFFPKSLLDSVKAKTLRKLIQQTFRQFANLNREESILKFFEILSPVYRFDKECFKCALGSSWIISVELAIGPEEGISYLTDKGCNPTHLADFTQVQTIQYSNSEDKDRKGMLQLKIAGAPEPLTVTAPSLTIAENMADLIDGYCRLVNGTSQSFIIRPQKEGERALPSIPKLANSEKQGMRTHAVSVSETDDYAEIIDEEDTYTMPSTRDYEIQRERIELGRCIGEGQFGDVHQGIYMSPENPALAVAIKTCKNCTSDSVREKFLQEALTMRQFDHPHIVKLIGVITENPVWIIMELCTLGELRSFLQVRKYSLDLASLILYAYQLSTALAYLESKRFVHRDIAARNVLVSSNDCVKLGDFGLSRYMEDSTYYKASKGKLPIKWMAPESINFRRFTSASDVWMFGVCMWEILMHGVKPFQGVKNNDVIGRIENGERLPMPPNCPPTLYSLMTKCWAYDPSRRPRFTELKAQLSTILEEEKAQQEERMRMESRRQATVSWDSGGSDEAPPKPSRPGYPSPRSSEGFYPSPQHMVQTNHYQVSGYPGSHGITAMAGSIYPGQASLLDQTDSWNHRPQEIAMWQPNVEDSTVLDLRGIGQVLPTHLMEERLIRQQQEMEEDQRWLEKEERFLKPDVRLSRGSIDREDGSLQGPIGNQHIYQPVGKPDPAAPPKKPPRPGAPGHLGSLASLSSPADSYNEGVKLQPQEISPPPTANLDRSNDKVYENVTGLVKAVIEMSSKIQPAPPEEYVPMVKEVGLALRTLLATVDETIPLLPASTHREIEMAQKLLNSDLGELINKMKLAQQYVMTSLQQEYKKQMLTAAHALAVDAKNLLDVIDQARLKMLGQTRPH
Sequence of Luciferin 4-monooxygenase (Photinus pyralis) (P08659 whole entry, looked up): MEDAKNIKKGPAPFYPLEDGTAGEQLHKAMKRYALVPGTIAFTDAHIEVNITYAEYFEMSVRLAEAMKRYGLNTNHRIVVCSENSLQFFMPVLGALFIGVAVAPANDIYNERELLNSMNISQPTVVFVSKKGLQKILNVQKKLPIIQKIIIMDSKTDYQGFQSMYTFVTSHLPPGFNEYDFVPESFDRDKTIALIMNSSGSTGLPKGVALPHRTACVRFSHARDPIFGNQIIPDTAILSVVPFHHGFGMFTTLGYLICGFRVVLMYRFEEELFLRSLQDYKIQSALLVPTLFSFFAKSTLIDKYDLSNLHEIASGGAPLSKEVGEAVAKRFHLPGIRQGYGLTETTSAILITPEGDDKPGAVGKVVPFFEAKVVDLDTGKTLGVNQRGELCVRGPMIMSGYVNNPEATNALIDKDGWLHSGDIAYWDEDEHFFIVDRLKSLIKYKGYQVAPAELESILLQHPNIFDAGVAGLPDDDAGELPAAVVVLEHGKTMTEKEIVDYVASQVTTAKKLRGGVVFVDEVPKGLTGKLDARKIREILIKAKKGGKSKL
Sequence of Torsin-1A (Homo sapiens) (O14656 whole entry, looked up): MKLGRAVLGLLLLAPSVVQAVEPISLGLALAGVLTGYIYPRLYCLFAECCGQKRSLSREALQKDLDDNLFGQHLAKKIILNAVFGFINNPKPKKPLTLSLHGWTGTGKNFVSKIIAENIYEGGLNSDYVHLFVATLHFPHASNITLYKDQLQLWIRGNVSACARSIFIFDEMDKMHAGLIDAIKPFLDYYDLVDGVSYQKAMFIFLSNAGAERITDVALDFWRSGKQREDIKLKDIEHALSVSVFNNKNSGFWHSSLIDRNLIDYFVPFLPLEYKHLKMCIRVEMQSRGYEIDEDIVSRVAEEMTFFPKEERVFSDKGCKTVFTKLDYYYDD

`C[N+](C)(C)CCCCNC(=O)[C@H]1C[C@H]2C(=O)N[C@@H](Cc3ccccc3)C(=O)N2[C@H]1c1ccc(O)cc1`: the composite z-score was 1.94 in test [1]; -0.304 in test [2]; -0.452 in [3]; 0.451 in [4]; 1.34 in [5]; 0.971 in test [6]. Moreover, the composite z-score in the test with Lefty1 was 0.985; in [8] it was 0.496; in test [10], 0.134; in [15], -0.455; in test [16], 0.106; with Torsin-1A (Homo sapiens) [17], 0.81. Further, the composite z-score is 0.513 with Torsin-1A (Homo sapiens) [18] and 2.04 in test [19]. For the same molecule, the z-score in [7] was 0.079; in test [9] it was -1.27 (inactive); in test [11], 0.0641 (inactive); in test [12] it was 0.0228 (inactive); in test [13], 0.143 (inactive); in test [14], 0.465 (inactive).
As for `C=CCN1C(=O)[C@]2(O[C@H](CCO)[C@@H]([Si](C)(C)c3ccc(OC)cc3)[C@@H]2C)c2cc(N3CCCCC3=O)ccc21`, the composite z-score stood at 1.74 in test [1]; 1.2 in [2]; 0.162 in test [3]; 0.799 in test [4]; 1.32 in test [5]; 0.361 in test [6]. In addition, the composite z-score in the test on Lefty1 was 1.52; in test [8], 0.679; in test [10], 0.193; in test [15] it was 0.802; in test [16], 0.103; with Torsin-1A (Homo sapiens) [17], 1.1. Further, the composite z-score with Torsin-1A (Homo sapiens) [18] stood at 0.364; in test [19] it was 2.24. In addition, the z-score in test [7] is 0.517; in test [9], -0.117 (inactive); in test [11], -5.37 (inactive); in [12], 0.597 (inactive); in test [13] it was 3.85 (inactive); in test [14], 0.22 (inactive).
On to `C=CCNC(=O)[C@H]1[C@@H]2C(=O)O[C@@H](c3ccccc3)[C@@H](c3ccccc3)N2[C@@H](c2ccc(OCCO)cc2)[C@]12C(=O)Nc1ccc(C#CC3=CCCCC3)cc12`, for which the composite z-score in [1] was 0.354; in [2], 1.09; in test [3], -0.544; in test [4], 0.957; in test [5], 1.26; in test [6], 0.553. Moreover, the composite z-score is 0.937 with Lefty1; 0.494 in test [8]; 0.722 in test [10]; 0.376 in test [15]; -0.0136 in test [16]; 0.127 with Torsin-1A (Homo sapiens) [17]. Further, the composite z-score with Torsin-1A (Homo sapiens) [18] is 0.578; in test [19], 1.54. The z-score in [7] is -0.801; in test [9] it was 0.098 (inactive); in test [11], -4.45 (inactive); in test [12], 0.334 (inactive); in [13], 0.775 (inactive); in test [14], -0.267 (inactive).
With `C=CCN1C(=O)[C@@]2(O[C@@H](CCO)[C@H]([Si](C)(C)c3ccc(OC)cc3)[C@H]2C)c2cc(NC(=O)c3ccc(OC)cc3)ccc21`, the composite z-score in [1] was 0.919; in [2], 0.563; in [3], -0.0376; in [4], 0.259; in test [5], 1.38; in test [6] it was 1.2. Further, the composite z-score with Lefty1 is 0.763; in [8], 0.458; in test [10], 0.157; in test [15] it was 0.15; in test [16], -0.0221; with Torsin-1A (Homo sapiens) [17], 0.214. The figures for the composite z-score (with Torsin-1A (Homo sapiens) [18]; in test [19]) were 0.373 and 1.64, respectively. Further, the z-score in test [7] was 2.81; in test [9], -1.26 (inactive); in [11] it was -6.5 (inactive); in test [12], -0.39 (inactive); in test [13], 10.6 (active); in test [14], -1.6 (inactive).

Values taken from PubChem BioAssay.
